# Source: PubChem BioAssay (NCATS)
# Where “and” joins values, the source holds several entries; their conditions need not be identical. Equal entries are not always repeated. Unmarked numbers belong to inactive results. Inconclusive results are not listed. The list shows a part of the results. Entries that show only a call come without a potency. Calls of active or inactive are those of the source. Unless noted, calls follow the shape of the dose curve; as a rule, active = well fitted curve in the direction sought with a large enough effect; inconclusive = small, poorly fitted or top-dose-only effect, or another doubt; inactive = no such curve, though single readings can be large; an effect the other way counts as inactive or inconclusive.
# What was measured:
# [1] = target: Cytochrome P450 3A4 (Homo sapiens) (UniProt P08684); assay: qHTS Assay for Inhibitors and Substrates of Cytochrome P450 3A4 (AID 884); also: nearly all actives have a fitted effect of over 50% in size; also: potency is read from the fitted curve at half-maximal effect
# Chain of Cytochrome P450 3A4 (Homo sapiens) (P08684 whole entry, looked up): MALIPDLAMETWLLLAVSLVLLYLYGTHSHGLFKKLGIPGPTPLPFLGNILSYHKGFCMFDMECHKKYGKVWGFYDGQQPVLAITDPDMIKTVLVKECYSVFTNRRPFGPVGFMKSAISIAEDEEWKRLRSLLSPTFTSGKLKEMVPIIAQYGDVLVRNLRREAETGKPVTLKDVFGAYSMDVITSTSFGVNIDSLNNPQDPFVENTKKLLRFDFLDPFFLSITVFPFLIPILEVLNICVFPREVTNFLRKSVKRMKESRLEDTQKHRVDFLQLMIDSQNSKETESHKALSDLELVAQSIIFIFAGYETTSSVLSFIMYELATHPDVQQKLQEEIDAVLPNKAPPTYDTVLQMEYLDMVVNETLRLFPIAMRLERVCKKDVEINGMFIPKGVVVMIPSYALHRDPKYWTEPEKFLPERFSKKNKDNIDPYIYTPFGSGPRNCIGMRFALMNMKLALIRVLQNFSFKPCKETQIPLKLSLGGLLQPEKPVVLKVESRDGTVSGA
# Procedure, shortened: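 Luminescent readout of luciferin produced by CYP3A4 (20 nM) dealkylation of Luciferin-PPXE, 25 uM (its KM). NADPH-driven reaction ran 60 min at RT after 10 min compound preincubation; data scaled to 57 uM ketoconazole as 100% inhibition.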
# [2] = Confirmation and Secondary Assay for Modulators of Hemoglobin Beta Chain Splicing at IVS2 654 locus (AID 910);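 also: per-well total GFP intensity by laser scanning cytometry after 2-day treatment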
# Procedure, shortened: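 HeLa cells stably carrying EGFP interrupted by mutant beta-globin IVS2-654 intron (CMV-driven) were treated with compound for 2 days at 37C; corrected splicing was scored as total peak GFP intensity per well (488 nm excitation, 500-520 nm emission).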
# [3] = qHTS Assay for Identification of Small Molecule Agonists for Thrombopoietin (TPO) Signaling Pathway (AID 917)
# Procedure, shortened: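 First, Ba/F3 cells with human TPO receptor were held overnight without IL-3. Next, compounds and TPO (26 pM final) were added. After 24 hrs at 37 C, luciferase detection reagent was added and luminescence measured following 10 min at room temperature.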
# [4] = Confirmation and Secondary Assay for Modulators of Hemoglobin Beta Chain Splicing at IVS2 705 locus (AID 930);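 also: HeLa cells stably expressing the EGFP-705 splicing reporter; GFP fluorescence per well restored by corrected splicing of the IVS2-705 intron in EGFP; series mostly up to about 46 µM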
# Procedure, shortened: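 Fluorescence gain (488 nm laser, 500-520 nm PMT) reflects restored correct splicing of a mutant IVS2-705 intron inside EGFP in stably transfected HeLa cells after 2-day compound treatment.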
# [5] = target: Alpha-galactosidase A (Homo sapiens) (UniProt P06280); assay: Counterscreen for Glucocerebrosidase Inhibitors: qHTS Assay for Human alpha-Galactosidase at pH 4.5 (AID 992)
# Chain of Alpha-galactosidase A (Homo sapiens) (P06280 whole entry, looked up): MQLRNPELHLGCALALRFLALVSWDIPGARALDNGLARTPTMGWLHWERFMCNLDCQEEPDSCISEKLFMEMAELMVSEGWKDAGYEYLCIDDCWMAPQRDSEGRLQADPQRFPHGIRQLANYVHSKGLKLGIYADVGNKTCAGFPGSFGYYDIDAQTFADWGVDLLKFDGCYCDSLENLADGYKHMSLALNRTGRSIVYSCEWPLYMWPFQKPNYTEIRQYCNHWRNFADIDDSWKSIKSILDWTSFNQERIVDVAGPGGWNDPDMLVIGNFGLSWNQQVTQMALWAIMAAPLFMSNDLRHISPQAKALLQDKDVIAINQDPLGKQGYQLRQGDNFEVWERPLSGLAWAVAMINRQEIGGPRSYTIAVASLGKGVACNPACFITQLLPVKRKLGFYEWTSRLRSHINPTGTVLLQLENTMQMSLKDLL
# Procedure, shortened: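 Each compound is preincubated briefly with 2 nM enzyme before substrate addition (80 uM); plates then sit 20 min at ambient temperature, are quenched with 1M NaOH/1M glycine, and read fluorometrically.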
# [6] = target: alpha-glucosidase (Oryza sativa, rice) (UniProt Q653V4); assay: Counterscreen for Glucocerebrosidase Inhibitors: qHTS Assay for Rice alpha-Glucosidase at pH 5.0 (AID 997)
# Procedure, shortened: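 Endpoint fluorogenic assay at pH 5.0: compounds (0.7 nM to 77 uM) titrated against 4 nM rice enzyme and 400 uM 4-MU-alpha-glucoside for 20 min at room temperature; NaOH/glycine stop, read ex 365/em 440 nm, Hill-fitted AC50.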
# [7] = target: Cytochrome P450 2C9 (Homo sapiens) (UniProt P11712); assay: qHTS Assay for Inhibitors and Substrates of Cytochrome P450 2C9 (AID 883); also: nearly all actives have a fitted effect of over 60% in size; also: potency is read from the fitted curve at half-maximal effect
# Chain of Cytochrome P450 2C9 (Homo sapiens) (P11712 whole entry, looked up): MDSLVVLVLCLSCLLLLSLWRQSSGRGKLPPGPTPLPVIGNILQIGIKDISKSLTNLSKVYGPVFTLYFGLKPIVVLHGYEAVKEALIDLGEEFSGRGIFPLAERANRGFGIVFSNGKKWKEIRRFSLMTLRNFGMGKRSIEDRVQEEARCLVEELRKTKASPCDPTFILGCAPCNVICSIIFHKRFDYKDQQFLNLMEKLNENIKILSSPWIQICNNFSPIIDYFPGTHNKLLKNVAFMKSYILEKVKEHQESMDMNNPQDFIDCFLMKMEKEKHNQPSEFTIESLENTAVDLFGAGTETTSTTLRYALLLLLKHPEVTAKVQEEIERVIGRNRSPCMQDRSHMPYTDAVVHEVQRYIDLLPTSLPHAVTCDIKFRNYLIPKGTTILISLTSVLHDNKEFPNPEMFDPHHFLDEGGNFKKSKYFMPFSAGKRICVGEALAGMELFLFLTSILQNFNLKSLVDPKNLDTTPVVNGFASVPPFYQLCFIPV
# Procedure, shortened: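 A luminogenic readout tracked human CYP2C9 (10nM) converting deoxyluciferin (100uM, at KM) in 25mM KPO4 during 60 min at 37C with regenerated NADPH. Values normalized to 57uM sulphaphenazole as complete inhibition.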
# [8] = target: Muscarinic acetylcholine receptor M1 (Rattus norvegicus) (UniProt P08482); assay: qHTS Assay for Antagonists of Acetylcholine Muscarinic M1 Receptor: Kinetic Measurement of Intracellular Calcium Response (AID 943);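 also: Fluo-4 calcium signal as peak divided by basal fluorescence over 4 min; series mostly up to about 35 µM; nearly all actives have a fitted effect of over 75% in size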
# Chain of Muscarinic acetylcholine receptor M1 (Rattus norvegicus) (P08482 whole entry, looked up): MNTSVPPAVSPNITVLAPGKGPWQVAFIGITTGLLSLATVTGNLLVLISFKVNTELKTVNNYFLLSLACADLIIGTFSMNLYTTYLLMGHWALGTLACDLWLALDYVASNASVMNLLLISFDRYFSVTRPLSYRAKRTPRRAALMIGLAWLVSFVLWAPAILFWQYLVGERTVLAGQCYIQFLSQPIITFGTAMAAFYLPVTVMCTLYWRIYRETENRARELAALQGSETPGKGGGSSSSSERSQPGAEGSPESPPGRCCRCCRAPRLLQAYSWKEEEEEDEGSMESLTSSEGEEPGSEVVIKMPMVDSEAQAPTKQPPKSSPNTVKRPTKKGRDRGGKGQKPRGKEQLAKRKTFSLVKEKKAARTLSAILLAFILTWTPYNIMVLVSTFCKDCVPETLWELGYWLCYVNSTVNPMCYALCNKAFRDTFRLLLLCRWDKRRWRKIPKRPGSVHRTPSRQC
# Procedure, shortened: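 Antagonism is measured as inhibition of the carbachol-evoked calcium rise in CHO cells transfected with rat M1. Cells are dye-loaded, exposed to compound for 10 min, then stimulated with 100 nM carbachol (EC80).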
# [9] = target: Muscarinic acetylcholine receptor M1 (Rattus norvegicus) (UniProt P08482); assay: qHTS Assay for Antagonists of Acetylcholine Muscarinic M1 Receptor: Measurement of IP-One Response (AID 944); also: nearly all actives have a fitted effect of over 75% in size
# Procedure, shortened: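 Antagonist mode with rat M1 receptor transfected into CHO cells. Compound is added first for 10 min, carbachol at its EC80 follows for 30 min, and lysis reagents then allow TR-FRET detection of accumulated IP1.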
# [10] = target: Cytochrome P450 2C19 (Homo sapiens) (UniProt P33261); assay: qHTS Assay for Inhibitors and Substrates of Cytochrome P450 2C19 (AID 899); also: nearly all actives have a fitted effect of over 60% in size; also: potency is read from the fitted curve at half-maximal effect
# Chain of Cytochrome P450 2C19 (Homo sapiens) (P33261 whole entry, looked up): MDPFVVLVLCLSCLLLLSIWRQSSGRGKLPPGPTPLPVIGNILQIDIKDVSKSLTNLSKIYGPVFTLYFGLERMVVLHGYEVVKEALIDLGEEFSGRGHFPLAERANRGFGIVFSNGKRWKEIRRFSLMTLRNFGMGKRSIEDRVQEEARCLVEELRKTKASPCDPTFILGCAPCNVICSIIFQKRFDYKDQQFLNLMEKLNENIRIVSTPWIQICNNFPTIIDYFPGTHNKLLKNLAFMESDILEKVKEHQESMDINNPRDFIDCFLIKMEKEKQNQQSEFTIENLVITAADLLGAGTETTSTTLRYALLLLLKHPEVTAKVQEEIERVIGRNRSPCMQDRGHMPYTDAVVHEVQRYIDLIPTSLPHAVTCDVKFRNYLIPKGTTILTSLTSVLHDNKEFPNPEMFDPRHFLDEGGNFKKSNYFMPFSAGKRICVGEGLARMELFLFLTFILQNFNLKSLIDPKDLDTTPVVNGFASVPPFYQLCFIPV
# Procedure, shortened: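 NADPH-dependent conversion of Luciferin-H EGE (10uM, at KM) by 5nM enzyme in 50mM KPO4, 60 min at 37C following 10 min compound preincubation. Stopped with luciferin detection buffer; luminescence read after 20 min.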
# [11] = target: Cytochrome P450 2C9 (Homo sapiens) (UniProt P11712); assay: Cytochrome P450 family 2 subfamily C member 9 (CYP2C9) small molecule antagonists: luciferase biochemical (cell-free) qHTS assay (AID 1645842; active = well fitted curve in the direction sought with a large enough effect in the repeat runs; an effect the other way counts as inactive or inconclusive; also: potency is read from the fitted curve at half-maximal effect; nearly all actives have a fitted effect of over 55% in size)
# Procedure, shortened: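 P450-Glo CYP2C9 system: proluciferin substrate with enzyme in mix containing 0.4% BSA, 10 min at room temperature, then NADPH regeneration solution added and incubated 1 h at 37C. Detection reagent stopped reaction; luminescence read after 20 min as RLU.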
# [12] = target: Cytochrome P450 2D6 (Homo sapiens) (UniProt P10635); assay: qHTS Assay for Inhibitors and Substrates of Cytochrome P450 2D6 (AID 891); also: nearly all actives have a fitted effect of over 60% in size; also: potency is read from the fitted curve at half-maximal effect
# Chain of Cytochrome P450 2D6 (Homo sapiens) (P10635 whole entry, looked up): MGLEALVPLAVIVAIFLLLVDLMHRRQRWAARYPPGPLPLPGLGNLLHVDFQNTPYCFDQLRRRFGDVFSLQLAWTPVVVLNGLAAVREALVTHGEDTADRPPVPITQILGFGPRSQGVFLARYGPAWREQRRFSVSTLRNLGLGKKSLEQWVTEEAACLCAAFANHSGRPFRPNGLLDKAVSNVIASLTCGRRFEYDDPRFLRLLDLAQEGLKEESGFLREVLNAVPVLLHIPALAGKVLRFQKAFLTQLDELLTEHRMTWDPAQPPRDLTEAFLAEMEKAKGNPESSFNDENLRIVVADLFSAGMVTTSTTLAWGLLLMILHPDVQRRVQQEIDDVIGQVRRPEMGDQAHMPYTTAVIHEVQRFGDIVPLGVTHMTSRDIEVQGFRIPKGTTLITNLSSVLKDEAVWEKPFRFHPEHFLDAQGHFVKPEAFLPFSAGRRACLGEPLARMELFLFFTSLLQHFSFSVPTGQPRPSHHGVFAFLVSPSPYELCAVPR
# Procedure, shortened: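 Luminescent read-out of luciferin formed by 5 nM human CYP2D6 demethylating 30 uM Luciferin-ME EGE (Km level) over 60 min at room temperature after NADPH regeneration addition. Data normalized to full inhibition by 1.43 uM quinidine.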
# [13] = target: DNA dC->dU-editing enzyme APOBEC-3G (Homo sapiens) (UniProt Q9HC16); assay: qHTS for inhibitors of Vif-A3G interactions: Validation (AID 588379)
# Chain of DNA dC->dU-editing enzyme APOBEC-3G (Homo sapiens) (Q9HC16 whole entry, looked up): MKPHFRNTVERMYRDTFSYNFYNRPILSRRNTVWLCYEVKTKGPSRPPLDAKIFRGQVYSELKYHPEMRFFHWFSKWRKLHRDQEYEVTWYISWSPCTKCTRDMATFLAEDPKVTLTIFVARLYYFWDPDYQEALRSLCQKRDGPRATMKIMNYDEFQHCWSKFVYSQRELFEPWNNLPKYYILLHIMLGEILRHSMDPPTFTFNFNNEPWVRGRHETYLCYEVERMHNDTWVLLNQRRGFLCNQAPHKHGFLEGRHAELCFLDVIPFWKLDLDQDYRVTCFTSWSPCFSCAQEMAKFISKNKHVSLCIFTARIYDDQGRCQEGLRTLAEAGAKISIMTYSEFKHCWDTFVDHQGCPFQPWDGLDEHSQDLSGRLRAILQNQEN
# Procedure, shortened: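 Yellow fluorescence (Ex 488, Em 500-530) of Vif-coexpressing HeLa A3G-eYFP cells, scanned by Acumen cytometer, reports blocked A3G degradation. Cells plated at 700/well overnight at 37 deg C before compound addition, then a further overnight compound incubation at 37 deg C.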
# [14] = qHTS Assay for Identification of Small Molecule Agonists for Hypoxia Response Element Signaling Pathway (AID 914; active = well fitted activation curve with a large enough effect in the signal ratio, with a control signal flat, not every such curve was filed as active; the % refers to the signal ratio); settings: ME-180 (cervical carcinoma) HRE-bla reporter, beta-lactamase ratio, CoCl2, 17 h; activation: active compounds read high
# Procedure, shortened: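 A beta-lactamase reporter under hypoxia response element control in ME-180 cells served as the system. Compound titrations plus EC50 CoCl2 ran 17 h at 37 degrees Celsius; AC50 values were fitted from %Activity.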
# [15] = target: Dual specificity protein kinase CLK4 (Homo sapiens) (UniProt Q9HAZ1); assay: qHTS Assay for Inhibitors of CDC-like Kinase 4 (Kinase-Glo Assay) (AID 1770); also: nearly all actives have a fitted effect of over 65% in size; also: potency is read from the fitted curve at half-maximal effect
# Chain of Dual specificity protein kinase CLK4 (Homo sapiens) (Q9HAZ1 whole entry, looked up): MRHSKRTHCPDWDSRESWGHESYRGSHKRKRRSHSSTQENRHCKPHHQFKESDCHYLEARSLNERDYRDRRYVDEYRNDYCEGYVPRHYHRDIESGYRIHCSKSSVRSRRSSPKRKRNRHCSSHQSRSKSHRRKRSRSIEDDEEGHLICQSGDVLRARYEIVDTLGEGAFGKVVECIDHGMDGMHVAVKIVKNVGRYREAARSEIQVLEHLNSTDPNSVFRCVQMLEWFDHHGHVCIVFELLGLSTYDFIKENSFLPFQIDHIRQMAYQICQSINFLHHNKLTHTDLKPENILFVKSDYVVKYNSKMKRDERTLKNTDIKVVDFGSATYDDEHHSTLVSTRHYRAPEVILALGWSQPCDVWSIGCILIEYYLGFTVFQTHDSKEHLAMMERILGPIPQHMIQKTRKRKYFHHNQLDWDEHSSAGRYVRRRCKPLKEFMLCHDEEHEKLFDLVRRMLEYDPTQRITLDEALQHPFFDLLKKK
# Procedure, shortened: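 Recombinant human Clk4 (25 nM) phosphorylated RS repeat peptide (100 uM) with 1 uM ATP in Tris pH 7.5/MgCl2/EGTA/DTT/Triton buffer for 4.5 h at room temperature. Residual ATP was quantified by Kinase-Glo luciferase luminescence.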
# [16] = target: Dual specificity protein kinase CLK4 (Homo sapiens) (UniProt Q9HAZ1); assay: qHTS Assay for Inhibitors of CDC-like Kinase 4 (ADP-Glo Assay) (AID 1771); also: nearly all actives have a fitted effect of over 70% in size; also: potency is read from the fitted curve at half-maximal effect
# Procedure, shortened: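 Compounds are pin-transferred onto substrate mix (100 uM RS peptide, 1 uM ATP), then 25 nM Clk4 is added. After 1 hr at room temperature, ADP-Glo reagent runs 45 min, detection reagent 30 min, then luminescence is read.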
# [17] = target: Dual specificity protein kinase CLK4 (Homo sapiens) (UniProt Q9HAZ1); assay: qHTS Assay for Inhibitors of CDC-like Kinase 4 (ADP-FP Assay) (AID 1795); also: nearly all actives have a fitted effect of over 60% in size; also: potency is read from the fitted curve at half-maximal effect
# Procedure, shortened: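 Recombinant human Clk4 (6.25 nM) phosphorylated RS repeat peptide (100 uM) with 1 uM ATP in Tris pH 7.5/MgCl2/EGTA/DTT/Triton buffer for one hour. ADP was quantified by Transcreener competitive fluorescence polarization against an ADP calibration curve.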
# [18] = target: Vitamin D3 receptor (Homo sapiens) (UniProt P11473); assay: qHTS for Inhibitors of the vitamin D receptor (VDR): Hit Validation in Primary Screen (AID 602199); settings: VDR-coactivator inhibition assay, qHTS confirmation; also: potency is read from the fitted curve at half-maximal effect
# Chain of Vitamin D3 receptor (Homo sapiens) (P11473 whole entry, looked up, the tested form may be a part): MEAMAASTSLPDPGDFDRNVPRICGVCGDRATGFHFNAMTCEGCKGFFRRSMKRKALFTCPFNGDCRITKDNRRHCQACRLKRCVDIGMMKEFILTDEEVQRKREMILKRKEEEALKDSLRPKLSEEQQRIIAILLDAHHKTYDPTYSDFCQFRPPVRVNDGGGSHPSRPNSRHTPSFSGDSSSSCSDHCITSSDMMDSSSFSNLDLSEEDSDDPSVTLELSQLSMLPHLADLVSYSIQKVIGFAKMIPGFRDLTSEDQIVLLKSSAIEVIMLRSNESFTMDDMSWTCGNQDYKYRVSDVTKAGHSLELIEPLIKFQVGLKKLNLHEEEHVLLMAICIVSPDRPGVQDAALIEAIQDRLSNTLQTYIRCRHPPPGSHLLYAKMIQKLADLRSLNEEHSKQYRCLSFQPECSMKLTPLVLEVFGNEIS
# Procedure, shortened: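 Fluorescence polarization assay of VDR binding to Alexa 647-labelled SRC2-3 coactivator peptide: 800nM VDR with 5uM LG19078 agonist, compounds, 2 h at room temperature, read Ex 620 nm/Em 688 nm.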
# [19] = target: Vitamin D3 receptor (Homo sapiens) (UniProt P11473); assay: qHTS for Inhibitors of the vitamin D receptor (VDR): Hit Validation using a Fluorescein Assay (AID 602200); settings: VDR-coactivator binding, fluorescein fluorescence polarization; also: potency is read from the fitted curve at half-maximal effect
# Procedure, shortened: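 Fluorescence polarization (Ex 495 nm/Em 520 nm) read after 2 h at room temperature, reporting disruption of binding between 1.5 uM VDR-LBD, liganded by 5 uM LG19078, and 5 nM fluorescein-labelled SRC2-3 coactivator peptide (final concentrations).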
structure (smiles),measurement,setting,value
C[C@@](N)(Cc1ccc(O)cc1)C(=O)O,Potency,[1],inactive
same,Potency,[2],inactive
same,outcome,[3],inactive
same,outcome,[4],inactive
same,outcome,[5],inactive
same,outcome,[6],inactive
N=c1ccn2c(n1)OC1C(O)C(CO)OC12 (centres undefined),Potency,[1],inactive
same,Potency,[2],inactive
same,outcome,[4],inactive
O=C(O)[C@H]1CCCN(CCC=C(c2ccccc2)c2ccccc2)C1,Potency,[7],7.94 µM (active)
same,outcome,[3],inactive
same,Potency,[8],inactive
same,Potency,[9],inactive
same,outcome,[5],inactive
same,outcome,[6],inactive
C[N+]1(C)CCC[C@@H](OC(=O)C(O)(c2ccccc2)c2ccccc2)C1,Potency,[10],inactive
C/C=C\C(=O)N(CC)c1ccccc1C,Potency,[1],inactive
CCOC(=O)c1ccc(NC(=O)CSc2nc3c([nH]c4ccccc43)c(=O)n2C)cc1,Potency,[11],3.01 µM (active)
COC(=O)C1OC(=O)C2OC23[C@]2(C)C(O)CC4C(C)(C)C(OC(C)=O)CC(OC(C)=O)[C@@]4(C)C2CC[C@@]13C (some centres undefined),Potency,[1],251 nM (active) and 794 nM (active)
same,Potency,[2],inactive
same,outcome,[4],inactive
O=c1c(O)c(-c2ccc(O)cc2)oc2ccccc12,Potency,[1],12.6 µM (active)
same,Potency,[2],inactive
same,outcome,[4],inactive
Nc1ccn(C2OC(CO)C(O)C2O)c(=O)n1 (centres undefined),Potency,[2],inactive
same,outcome,[4],inactive
CC(=O)Oc1cc(OC(C)=O)c2c(c1)OC(c1ccc(OC(C)=O)c(OC(C)=O)c1)C(OC(C)=O)C2 (centres undefined),Potency,[1],31.6 µM (active)
same,Potency,[2],inactive
c1ccc(C(c2ccccc2)N2CC3(CCNCC3)C2)cc1,Potency,[1],inactive
same,Potency,[12],2.51 µM (active)
CC1(C)Oc2ccc(C#N)cc2[C@H](N2CCCC2=O)[C@H]1O,Potency,[7],inactive
same,Potency,[10],inactive
same,outcome,[13],inactive
CC(=O)Oc1c(C)c(C)c2c(c1C)CCC(C)(CCCC(C)CCCC(C)CCCC(C)C)O2 (centres undefined),Potency,[1],inactive
same,Potency,[2],inactive
same,outcome,[4],inactive
same,outcome,[13],inactive
COc1c2ccoc2nc2c(OC)c(OC[C@H](O)C(C)(C)O)ccc12,Potency,[7],inactive
same,Potency,[12],inactive
same,Potency,[10],inactive
CN(C)CCOC(c1ccccc1)c1ccccc1 (tested in a mixture with another compound),Potency,[2],inactive
same,outcome,[4],inactive
COc1ccc(CNc2ccnc(-c3ccoc3)n2)c(OC)c1,activation,[14],16.3%
same,Potency,[15],inactive
same,Potency,[16],inactive
same,Potency,[17],inactive
COc1ccccc1-c1cc(C(F)(F)F)nc(S(=O)(=O)CCCC(=O)Nc2ccc(F)cc2F)n1,Potency,[18],4.47 µM (active)
same,Potency,[19],8.91 µM (active)
COc1ccccc1-c1cc(Nc2ccc(F)cc2)ncn1,Potency,[10],7.94 µM (active)
COc1c(O)cc2c(c1O)[C@@H]1O[C@@H](CO)[C@@H](O)[C@@H](O)[C@@H]1OC2=O,activation,[14],14.6%
CN(C)c1ncc2nc(-c3ccc(Cl)cc3)c(=O)n(Cc3cccs3)c2n1,Potency,[15],inactive
same,Potency,[16],inactive
same,Potency,[17],inactive
Cc1cnc(CNc2cc(-c3ccccc3Cl)ncn2)cn1,Potency,[1],inactive
same,Potency,[16],20 µM (active)
C[C@@]12CCC(=O)C=C1CC[C@H]1[C@H]3CC[C@](O)(C(=O)CO)[C@]3(C)CC(=O)[C@@H]12,Potency,[7],inactive
same,Potency,[12],inactive
same,Potency,[10],inactive
COCCn1c(=O)c(-c2ccccc2)nc2cncnc21,Potency,[15],inactive
same,Potency,[16],inactive
same,Potency,[17],inactive
CCNc1ncc2nc(-c3cn(C)c4ccccc34)c(=O)n(CCC#N)c2n1,Potency,[12],3.98 µM (active)
same,Potency,[15],inactive
same,Potency,[17],inactive
CCOc1ccc(NC(=O)c2c(NC(=O)Cc3ccccc3)sc3c2CCC(C)C3)cc1 (centres undefined),Potency,[18],5.62 µM (active)
same,Potency,[19],8.91 µM (active)
COc1ccc(-n2c(=O)c(-c3cccc(F)c3)nc3cncnc32)cc1,Potency,[15],inactive
same,Potency,[16],inactive
same,Potency,[17],inactive
Fc1ccc(Nc2ncnc3ccc(-c4ccoc4)cc23)cc1,Potency,[15],0.631 µM (active)
same,Potency,[16],0.708 µM (active)
same,Potency,[17],0.355 µM (active)
CC(=O)OC1CCC23CC1(C)CCC2C(C)(C)CC3OC(C)=O (centres undefined),Potency,[2],inactive
same,outcome,[4],inactive
Cc1ccccc1-c1cc(N(C)Cc2ccco2)ncn1,Potency,[10],6.31 µM (active)
same,Potency,[17],inactive
COc1cccc(-c2cc(NCc3ccccc3)ncn2)c1,Potency,[10],7.94 µM (active)
same,Potency,[15],15.8 µM (active)
same,Potency,[16],28.2 µM (active)
same,Potency,[17],12.6 µM (active)
O=c1c(-c2cccc(Cl)c2)nc2cncnc2n1Cc1ccccc1Cl,Potency,[7],3.98 µM (active)
same,Potency,[10],5.01 µM (active)
COc1cccc(Cn2c(=O)c(-c3cc(F)cc(F)c3)nc3cnc(N4CCNCC4)nc32)c1,Potency,[7],7.94 µM (active)
same,Potency,[15],inactive
same,Potency,[16],inactive
same,Potency,[17],inactive
COc1ccc(-c2nc3cnc(OC)nc3n(-c3ccc(OC)cc3)c2=O)cc1,Potency,[15],inactive
same,Potency,[16],inactive
same,Potency,[17],inactive
COc1ccc2[nH]cc(CCNc3nc(-c4ccc(C(=O)N(C)C)cc4)nc4ccccc34)c2c1,Potency,[1],2.51 µM (active)
same,Potency,[10],3.16 µM (active)
same,Potency,[2],inactive
same,outcome,[4],inactive
COCCn1c(=O)c(C)nc2cncnc21,Potency,[15],inactive
same,Potency,[16],inactive
same,Potency,[17],inactive
CNc1ccnc(-c2ccccc2C)n1,Potency,[15],inactive
same,Potency,[16],inactive
same,Potency,[17],inactive
